# Laboratory results taken from article PMC5540273 (PLoS ONE, 2017).
# “And” between values parts separate entries of the source, which are not always exact repeats. Identical values can stand only once. Like-named read-outs stand apart in the source and are kept apart here.
# Columns and labels:
# [1] = system: T1, NDR1; settings: n = 1
# T1 construct: gene STK38
# [2] = system: NDR2; settings: concentration: 1 μM, replicates: in singlicate; n = 1
# [3] = system: NEK10; settings: n = 1
# [4] = system: NEK11; settings: concentration: 1 μM, replicates: in singlicate; n = 1
# [5] = system: NEK1; settings: concentration: 1 μM, replicates: in singlicate; n = 1
# [6] = system: NEK2; settings: n = 1
# [7] = system: NEK3; settings: n = 1
# [8] = system: NEK4; settings: n = 1
# [9] = system: NEK5; settings: n = 1
# [10] = system: NEK6; settings: concentration: 1 μM, replicates: in singlicate; n = 1
# [11] = system: NEK7; settings: n = 1
# [12] = system: NEK9; settings: n = 1
# [13] = system: T2, NIK; settings: n = 1
# T2 construct: gene MAP3K14
# [14] = system: T3, NIM1; settings: n = 1
# T3 construct: gene MGC42105
# [15] = system: NLK; settings: n = 1
# [16] = system: T4, OSR1; settings: n = 1
# T4 construct: gene OXSR1
# [17] = system: PAK1; settings: n = 1
# [18] = system: PAK2; settings: n = 1
# [19] = system: PAK3; settings: n = 1
# [20] = system: PAK4; settings: concentration: 1 μM, replicates: in singlicate; n = 1
# [21] = concentration: 1 μM, replicates: in singlicate
# [22] = concentration: 1 μM,replicates: in singlicate, 1 µM
# 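Also: KINOMEscan kinase panel screen.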
structure (smiles),measurement,setting,value
COc1ccccc1CNC(=O)c1cc(C(=O)c2ccccc2C)c[nH]1 [GSK364507],%Inh,[1]; [21],0%
same,%Inh,[2],0%
same,%Inh,[3]; [21],6%
same,%Inh,[4],0%
same,%Inh,[5],0%
same,%Inh,[6]; [21],0%
same,%Inh,[7]; [21],8%
same,%Inh,[8]; [21],14%
same,%Inh,[9]; [21],13%
same,%Inh,[10],17%
same,%Inh,[11]; [21],6%
same,%Inh,[12]; [21],15%
same,%Inh,[13]; [21],12%
same,%Inh,[14]; [21],16%
same,%Inh,[15]; [21],40%
same,%Inh,[16]; [21],8%
same,%Inh,[17]; [21],6%
same,%Inh,[18]; [21],1%
same,%Inh,[19]; [21],0%
same,%Inh,[20],0%
CSc1nn2c(=O)cc(N3CCOCC3)nc2n1Cc1cccc(C(F)(F)F)c1C [GSK2363608],%Inh,[1]; [22],17% and 8%
same,%Inh,[2],0%
same,%Inh,[3]; [22],8% and 28%
same,%Inh,[4],0%
same,%Inh,[5],0%
same,%Inh,[6]; [22],100% and 1%
same,%Inh,[7]; [22],14% and 3%
same,%Inh,[8]; [22],0% and 16%
same,%Inh,[9]; [22],23% and 0%
same,%Inh,[10],0%
same,%Inh,[11]; [22],3% and 0%
same,%Inh,[12]; [22],22% and 2%
same,%Inh,[13]; [22],0% and 6%
same,%Inh,[14]; [22],2% and 12%
same,%Inh,[15]; [22],2% and 37%
same,%Inh,[16]; [22],15% and 7%
same,%Inh,[17]; [22],0% and 38%
same,%Inh,[18]; [22],0% and 37%
same,%Inh,[19]; [22],8% and 0%
same,%Inh,[20],0%
Fc1cccc(COc2nnc(-c3ccc4c(c3)CCO4)o2)c1,%Inh,[1]; [21],0%
same,%Inh,[2],4%
same,%Inh,[3]; [21],0%
same,%Inh,[4],0%
same,%Inh,[5],10%
same,%Inh,[6]; [21],0%
same,%Inh,[7]; [21],12%
same,%Inh,[8]; [21],0%
same,%Inh,[9]; [21],0%
same,%Inh,[10],0%
same,%Inh,[11]; [21],19%
same,%Inh,[12]; [21],3%
same,%Inh,[13]; [21],0%
same,%Inh,[14]; [21],0%
same,%Inh,[15]; [21],6%
same,%Inh,[16]; [21],0%
same,%Inh,[17]; [21],27%
same,%Inh,[18]; [21],55%
same,%Inh,[19]; [21],16%
same,%Inh,[20],15%
Cc1cccc(-c2nc(-c3ccc(S(C)(=O)=O)cc3)sc2-c2ccnc(NCCc3ccccc3)c2)c1,%Inh,[1]; [21],1%
same,%Inh,[2],0%
same,%Inh,[3]; [21],14%
same,%Inh,[4],0%
same,%Inh,[5],0%
same,%Inh,[6]; [21],0%
same,%Inh,[7]; [21],30%
same,%Inh,[8]; [21],0%
same,%Inh,[9]; [21],2%
same,%Inh,[10],0%
same,%Inh,[11]; [21],0%
same,%Inh,[12]; [21],0%
same,%Inh,[13]; [21],0%
same,%Inh,[14]; [21],0%
same,%Inh,[15]; [21],11%
same,%Inh,[16]; [21],0%
same,%Inh,[17]; [21],18%
same,%Inh,[18]; [21],20%
same,%Inh,[19]; [21],0%
same,%Inh,[20],1%
Cc1cccc(-c2nc(Nc3cccc(C(N)=O)c3)c3ccccc3n2)n1 [GW876019],%Inh,[1]; [21],9%
same,%Inh,[2],0%
same,%Inh,[3]; [21],12%
same,%Inh,[4],0%
same,%Inh,[5],6%
same,%Inh,[6]; [21],0%
same,%Inh,[7]; [21],28%
same,%Inh,[8]; [21],0%
same,%Inh,[9]; [21],12%
same,%Inh,[10],0%
same,%Inh,[11]; [21],0%
same,%Inh,[12]; [21],15%
same,%Inh,[13]; [21],0%
same,%Inh,[14]; [21],0%
same,%Inh,[15]; [21],0%
same,%Inh,[16]; [21],0%
same,%Inh,[17]; [21],16%
same,%Inh,[18]; [21],21%
same,%Inh,[19]; [21],49%
same,%Inh,[20],17%
